Counter-ions that a name gives are not always drawn.
Key:
Test in all cases: Euclidean distance of Cell Painting phenotypic profile (signed KS, 77 features) to DMSO centroid (dimensionless distance); 5 or 10 uM (library dependent); higher = stronger phenotypic change vs DMSO (phenoactivity)
Settings in all cases: 48 h
[1] = tested on: 786-O
Summary of the method: (§1)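 Five cancer lines, together with a healthy fibroblast line, received library compounds for 48 h at a library-dependent 10 or 5 uM and 0.1% DMSO final. Harmony then derived 77 features from confocal 20X images (9 fields/well) of the stained cells, scoring each as a signed Kolmogorov-Smirnov statistic against same-plate vehicle wells. After plate-position correction, correlation weighting and replicate averaging at the top dose, phenoactivity was taken as each profile's Euclidean distance to the median vehicle profile.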

[2] = tested on: A549
Summary of the method: as §1

[3] = tested on: DU145
Summary of the method: as §1

[4] = tested on: FB
Summary of the method: as §1

[5] = tested on: HEPG2
Summary of the method: as §1

[6] = tested on: OVCAR4
Summary of the method: as §1

SMILES	Euclidean distance [1]	Euclidean distance [2]	Euclidean distance [3]	Euclidean distance [4]	Euclidean distance [5]	Euclidean distance [6]
C[N+](C)(C)CC(=O)O [Betaine]	1.1	0.84	0.542	0.947	1.41	0.81
COC(=O)N[C@H](C(=O)N1CCC[C@H]1C(=O)Nc1ccc([C@@H]2CC[C@@H](c3ccc(NC(=O)[C@@H]4CCCN4C(=O)[C@@H](NC(=O)OC)C(C)C)cc3)N2c2ccc(C(C)(C)C)cc2)cc1)C(C)C [Ombitasvir (ABT-267)]	1.9	1.76	1.29	1.1	1.24	1.26
Oc1cc(O)c2c(c1)O[C@H](c1ccc(O)c(O)c1)[C@H](O)C2 [(-)Epicatechin]	1.1	0.627	0.705	1.15	0.982	1.04
OC[C@H]1O[C@@H](c2ccc(F)c(Cc3cc4ccccc4s3)c2)[C@H](O)[C@@H](O)[C@@H]1O [Ipragliflozin (ASP1941)]	0.648	0.591	0.895	0.802	0.412	0.699
CNC(=O)c1ccc(-c2cnc3ncc(Cc4ccc5ncccc5c4)n3n2)cc1F	1.36	0.853	0.871	0.899	0.745	0.726
N=C(N)NCCN1CCCCCCC1 [Guanethidine Monosulfate]	1.05	1.78	0.775	1.38	0.975	1.68
N[C@@H](Cc1c[nH]c2ccccc12)C(=O)O [L-Tryptophan]	0.689	1.11	0.644	0.569	0.851	1.36
O=C(O)/C=C/c1cnc[nH]1 [Urocanic acid]	1.13	0.682	0.798	0.718	0.554	1.26
CCCCOC(=O)c1ccccc1Nc1cccc(C(F)(F)F)c1 [Ufenamate]	1.52	0.505	1.4	1.25	0.931	1.83
COc1ccc(NS(=O)(=O)c2sc3ccc(Cl)cc3c2C)cc1N1CCNCC1	2.31	1.39	1.12	1.13	1.35	1.29
CCCCN1CCCCC1C(=O)Nc1c(C)cccc1C (stereo not given) [Bupivacaine HCl]	1.38	0.594	1.45	0.904	0.991	1.15
Cc1c(C(=O)NN2CCCCC2)nn(-c2ccc(Cl)cc2Cl)c1-c1ccc(I)cc1	1.16	1.17	0.842	1.03	0.6	0.903
Cc1cccc(C)c1OCC(C)N (stereo not given) [Mexiletine HCl]	0.988	0.742	0.639	1.07	0.966	0.836
COc1ccnc(C[S+]([O-])c2nc3cc(OC(F)F)ccc3[nH]2)c1OC (stereo not given) [Pantoprazole sodium]	0.766	0.778	1.1	1.01	1.03	0.752
CN(C)CCC=C1c2ccccc2COc2ccccc21 [Doxepin HCl]	1.22	1.14	1.36	1.45	0.967	2.09
O=C(O)c1cccc(-c2noc(-c3ccccc3F)n2)c1 [Ataluren (PTC124)]	1.05	0.791	1.17	1.13	0.816	1.51
c1ccc2c(CCNc3ccc(Nc4ccncc4)cc3)c[nH]c2c1	2.61	2.76	1.77	2.87	2.65	3.75
CCOC(=O)[C@H](CCc1ccccc1)N[C@@H](C)C(=O)N1[C@H](C(=O)O)C[C@H]2CCCC[C@@H]21 [Trandolapril]	1.34	0.478	0.864	0.819	0.562	0.99
COc1cc2c(cc1OC)CN(CCc1ccc(NC(=O)c3cc(OC)c(OC)cc3NC(=O)c3cnc4ccccc4c3)cc1)CC2 [Tariquidar]	0.987	1.26	1	1.17	0.844	1.04
O=C(/C=C/c1ccc(O)c(O)c1)O[C@H](Cc1ccc(O)c(O)c1)C(=O)O [Rosmarinic acid]	0.778	0.874	0.818	0.847	0.532	0.722
Cc1cccc(Nc2nc(-c3ccncc3)cs2)c1	3.35	3.77	4.06	3.02	1.11	1.73
CC(C)CCCCC(=O)N[C@@H](CCN)C(=O)N[C@H](C(=O)N[C@@H](CCN)C(=O)N[C@H]1CCNC(=O)[C@H]([C@@H](C)O)NC(=O)[C@H](CCN)NC(=O)[C@H](CCN)NC(=O)[C@H](CC(C)C)NC(=O)[C@@H](Cc2ccccc2)NC(=O)[C@H](CCN)NC1=O)[C@@H](C)O [Polymyxin B sulphate]	1.64	0.815	1.39	1.53	0.717	0.928
NCCNc1ccc(NCCN)c2c1C(=O)c1ccncc1C2=O [Pixantrone Maleate]	4.41	3.32	3.46	4.14	4.48	3.49

SMILES	Euclidean distance [1]	Euclidean distance [2]	Euclidean distance [3]	Euclidean distance [4]	Euclidean distance [5]	Euclidean distance [6]
Nc1nc(OCc2cc(Br)cs2)c2[nH]cnc2n1 [Lomeguatrib]	1.07	1.13	1.15	1.29	0.861	1.04
CC(C)=CCC/C(C)=C/CC/C(C)=C/CCC(=O)OC/C=C(\C)CCC=C(C)C [Gefarnate]	0.868	0.898	0.637	1.09	0.64	0.606
C[N+]1(C)CCC(=C(c2ccccc2)c2ccccc2)CC1 [Diphemanil Methylsulfate]	1.08	0.915	1.02	0.946	0.465	1.83
CCc1c(O)cc(O)c(C(=O)c2ccc(OCCN3CCOCC3)c(OC)c2)c1CC(=O)N(CCOC)CCOC	2.14	3.28	2.34	3.63	2.39	3.18
OC(c1ccccc1)(c1ccccc1)C12CC[N+](CCOCc3ccccc3)(CC1)CC2 [Umeclidinium bromide]	0.834	1.43	0.97	1.27	0.7	1.64
C[C@]12CC[C@@H]3c4ccc(O)cc4CC[C@H]3[C@@H]1CC[C@@H]2OC(=O)CCC1CCCC1 [Estradiol Cypionate]	1.29	1.56	1.4	1.23	0.84	1.34
N[C@@H]1CCCCN(c2c(F)cc3c(=O)c(C(=O)O)cn(C4CC4)c3c2Cl)C1 [Besifloxacin HCl]	0.849	1.19	0.808	0.781	0.864	0.585
O=C(NCCO[N+](=O)[O-])c1cccnc1 [Nicorandil]	1.26	0.857	1.26	1.09	0.784	1.38
NC(=O)[C@@H]1CCCN1C(=O)[C@H](Cc1c[nH]cn1)NC(=O)[C@@H]1CCC(=O)N1 [Protirelin]	1.34	0.937	0.758	1.31	0.44	0.947
NC[C@H]1CC[C@H](C(=O)O)CC1 [Tranexamic Acid]	1.31	0.903	0.735	0.672	1.31	1.09
CN(C)CCN1C(=O)c2cccc3cc(N)cc(c23)C1=O [Amonafide]	3.45	4	2.47	3.29	4.06	3.48
CC(C)C[C@H](NC(=O)CNC(=O)c1cc(Cl)ccc1Cl)B(O)O	5.04	3.61	5.19	3.83	4.44	4.31
CCNC(=O)CCC/C=C\C[C@@H]1[C@@H](/C=C/[C@@H](O)CCc2ccccc2)[C@H](O)C[C@@H]1O [Bimatoprost]	1.63	1.42	0.906	1.4	0.869	1.27
CCCCCCCN(CC)CCCC(O)c1ccc(NS(C)(=O)=O)cc1 (stereo not given) [Ibutilide Fumarate]	1.19	0.555	1.13	1.27	1.2	1.47
N[C@H](Cc1ccccc1)C(=O)O [D-Phenylalanine]	1.65	1.05	0.814	0.864	0.733	0.852
CC1(C)S[C@@H]2[C@H](NC(=O)[C@H](N)c3ccc(O)cc3)C(=O)N2[C@H]1C(=O)O [Amoxicillin Sodium]	1.03	1.17	1.56	1.06	1.08	1.78
O=C1CCC(N2C(=O)c3ccccc3C2=O)C(=O)N1 (stereo not given) [Thalidomide]	1.48	0.846	0.603	1.22	0.461	1.67
O=C(CSc1nc2c(c(=O)n1-c1ccccc1)SCC2)Nc1ccc(-c2ccccc2)cn1	1.36	1.81	1.11	0.832	1.42	0.588
Cn1c(=O)c2c(ncn2CCO)n(C)c1=O [Etofylline]	1.39	0.749	1.18	1.08	0.452	1.26
CCOCCn1c(C2CCN(CCc3ccc(C(C)(C)C(=O)O)cc3)CC2)nc2ccccc21 [Bilastine]	1.25	1.12	1.37	0.933	0.505	0.894
NC(=O)c1cccc2cn(-c3ccc([C@@H]4CCCNC4)cc3)nc12 [Niraparib (MK-4827) tosylate]	2.41	2.21	1.59	2.49	2.86	1.92
CC1(C)O[C@@H]2C[C@H]3[C@@H]4CCC5=CC(=O)C=C[C@]5(C)[C@H]4[C@@H](O)C[C@]3(C)[C@]2(C(=O)CO)O1 [Desonide]	1.09	1.9	2.27	1.55	0.639	1.61
